DUX4 inh – DUX4-mediated transcription inhibition; 293T-iDUX4 ZSCAN4-Gaussia luciferase reporter, 24 h; stronger effect = lower value; activity change, negative = inhibition, % (no concentration beside the values); 37,000 compounds, 0.8% hits; AID 1224904;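 active = mean inhibition of at least 10% in the main channel, exceeding the control channel by a set limit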;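 also: 0% = median of neutral control wells and -100% = median of positive control wells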
Active calls of the source: *; ! = repeats disagree. The entries come from a sample that favours hits as a whole.

SMILES	DUX4 inh
C[C@H]1CN([C@@H](C)CO)C(=O)c2c(c3ccccc3n2C)-c2ccccc2CO[C@@H]1CN(C)Cc1cccc(C(=O)O)c1	3
Cc1ccccc1-c1ccc([C@H]2[C@H](CO)N3CCCCN(S(C)(=O)=O)C[C@@H]23)cc1	17
N#Cc1cccc(-c2ccc3c(c2)[C@H]2[C@H](CCN2Cc2ccncc2)[C@@H](CO)N3)c1	-47*
O=C(CN1CCOCC1)N1CC2(C1)[C@@H](c1ccccc1)[C@H](CO)N2Cc1cccc(F)c1	2
CC(=O)N1[C@H](CO)[C@@H](c2ccccc2)C12CN(Cc1nccs1)C2	0
COc1ccccc1C(=O)Nc1ccc2c(c1)OC[C@H](C)NC[C@H](C)[C@@H](OC)CN(C)C2=O	1
Cc1cccc(S(=O)(=O)N2CCCCN3[C@H](C2)[C@H](c2ccc(C#C[C@@H](C)O)cc2)[C@@H]3CO)c1	4
C[C@H]1C/C=C\C[C@H](c2ccc3c(c2)OCO3)NC(=O)[C@H](c2ccccc2)CC(=O)N1	4
Cc1cccc(-c2ccc(C3[C@@H]4CN(Cc5cccc(F)c5)C[C@H]3N4)cc2)c1 (some centres undefined)	-55*!
OC[C@@H]1[C@H](c2ccc(-c3cccc(F)c3)cc2)[C@H]2CN(CCC(F)(F)F)CCCCN12	-47*
COc1ccc2c3c([nH]c2c1)[C@@H](CO)N(Cc1nccs1)CC31CCN(Cc2nccs2)CC1	-5
O=C(c1ccncc1)N1CC2(C1)[C@H](c1ccccc1)[C@H](CO)N2CC1CC1	12
O=C(c1ccc(F)cc1)N1CC[C@@H]2[C@H]1c1cc(C#Cc3ccccc3F)ccc1N[C@@H]2CO	-1
C[C@@H]1CN([C@H](C)CO)C(=O)c2c(c3ccccc3n2C)-c2ccccc2CO[C@@H]1CN(C)C(=O)c1ccc(F)cc1	-6
O=S(=O)(c1ccccc1F)N1CCCCN2[C@H](C1)[C@@H](c1ccc(-c3cncnc3)cc1)[C@@H]2CO	30
COc1ccccc1CNC(=O)C[C@H]1C[C@@H]2c3cc(NC(=O)C4CCC4)ccc3O[C@@H]2[C@H](CO)O1	2
C[C@H](CO)N1C[C@H](C)[C@H](CN(C)C(=O)CCC(F)(F)F)OCCCC[C@H](C)Oc2ccc(NC(=O)Cc3ccccc3)cc2C1=O	-3
N#Cc1ccc(-c2ccc(C3[C@@H]4CN(C(=O)c5ccncc5)C[C@H]3N4)cc2)cc1 (some centres undefined)	-6
CCCNC(=O)[C@H]1[C@H](CO)[C@H]2Cn3c(ccc(/C=C/c4ccccc4)c3=O)[C@H]2N1CC	-6
C[C@@H]1CN([C@H](C)CO)C(=O)Cc2cc(NS(=O)(=O)c3ccccc3)ccc2O[C@@H]1CN(C)Cc1ccc(C(=O)O)cc1	3
O=C(NC1Cc2ccccc2C1)[C@H]1[C@H](CO)[C@H]2Cn3c(cccc3=O)[C@H]2N1C(=O)C1CC1	6
N#Cc1cccc(-c2ccc([C@@H]3[C@@H](CO)N4CCCCN(Cc5ccccc5F)C[C@H]34)cc2)c1	-33*
C[C@H](CO)N1C[C@H](C)[C@H](CN(C)Cc2cccc(O)c2)OCc2ccccc2-c2c(n(C)c3ccccc23)C1=O	-29*
C[C@H](CO)N1C[C@H](C)[C@H](CN(C)S(=O)(=O)c2cn(C)cn2)Oc2c(NC(=O)c3cnccn3)cccc2C1=O	2
COc1cccc(CN2[C@@H]3CNC[C@H]2C3c2ccc(-c3ccc(C#N)cc3)cc2)c1 (some centres undefined)	4
SMILES	DUX4 inh
COc1ccc(C#Cc2ccc([C@H]3[C@H]4CN(Cc5ccncc5)CCCCN4[C@H]3CO)cc2)cc1	-55*
CN(C)C(=O)c1cccc(-c2ccc(C3[C@@H]4CN(Cc5cncnc5)C[C@H]3N4)cc2)c1 (some centres undefined)	14
COCC(=O)N1C[C@@H](C)[C@@H](OC)CN(C)C(=O)c2ccc(NC(=O)c3cc(C)on3)cc2OC[C@H]1C	0
COCC#Cc1ccc([C@H]2[C@@H](CO)N3CCCCN(C(=O)Nc4cc(F)ccc4F)C[C@H]23)cc1	-23*
COc1ccc2c3c(n(C)c2c1)[C@@H](CO)N(C(=O)c1ccc(F)cc1)CC31CN(C(C)=O)C1	17
O=C(c1ccncc1)N1CC2(C1)[C@@H](c1ccccc1)[C@@H](CO)N2CC1CCCC1	-28*
OC[C@@H]1[C@@H](c2ccc(C#CC3(O)CCCC3)cc2)[C@H]2CN(Cc3ccncc3)CCCCN12	13
O=C(C[C@@H]1C[C@@H]2c3cc(NC(=O)Nc4ccc(C(F)(F)F)cc4)ccc3O[C@@H]2[C@@H](CO)O1)NCc1ccc2c(c1)OCO2	-7
CN(C)C(=O)C[C@H]1CC[C@H]2[C@H](COc3ccc(NC(=O)Nc4cccc(Cl)c4)cc3C(=O)N2C)O1	-2
COc1ccccc1CNC(=O)C[C@H]1C[C@H]2c3cc(NC(=O)CN(C)C)ccc3O[C@H]2[C@H](CO)O1	2
C/C=C/c1ccc([C@@H]2[C@H](CO)N3CCCCN(C(=O)Nc4ccc(OC)cc4)C[C@@H]23)cc1	18
CN(C)C(=O)c1ccc(-c2ccc(C3[C@@H]4CN(C(=O)Nc5ccc(Cl)cc5)C[C@H]3N4)cc2)cc1 (some centres undefined)	16
OC[C@@H]1[C@@H](c2ccc(-c3cccc(F)c3)cc2)[C@@H]2CN(Cc3cncnc3)CCCCN12	27
COc1ccccc1-c1ccc([C@H]2[C@H](C#N)N[C@@H]2CO)cc1	0
O=C(C[C@@H]1CC[C@@H]2[C@H](COC[C@H](O)CN2C(=O)Nc2ccc(Cl)cc2)O1)NCc1ccncn1	12
O=C(Nc1cccc(F)c1)N1C[C@@H]2N[C@H](C1)C2c1ccc(-c2ccc(F)cc2)cc1 (some centres undefined)	9
CN1[C@@H]2Cn3c(ccc(-c4ccccc4)c3=O)[C@H]1[C@@H](C(=O)Nc1nccs1)[C@@H]2CO	-1
CN1c2ccc(Br)cc2[C@@H]2[C@@H](CCN2S(=O)(=O)c2ccccc2F)[C@H]1CO	3

From PubChem BioAssay
